From ChEMBL document CHEMBL3988442, “University of Dundee, Small-Polar-MMV Screening Library” (2021)

biological target: AMP-activated protein kinase, AMPK (Homo sapiens) (UniProt P54646+O43741+P54619+Q9UGJ0+Q9Y478+Q13131+Q9UGI9); assay: AMP-dependent Kinase enzyme assay. An in vitro enzyme assay that detects ADP turnover that is directly proportional to AMPK activity. This uses naive AMPK that is activated during the assay with MK-8722; format: functional; design: scale not given: direction of the effect not stated beside the values; settings: 30 µM

Compound	Percent Effect [%]
CCc1nc(CNc2cc(C)nc(-c3cccnc3)n2)cs1	-0.151
CCSCCn1cc(-c2ncc[nH]2)nn1	-2.81
CN(C)CC1(O)CCCN(C(=O)CCn2cc(Cl)cn2)C1 (stereo not given)	4.94
Nc1nccnc1C(=O)NC1CCCN(Cc2c(F)cccc2F)C1 (stereo not given)	26.8
O=C(c1cccnc1O)N1CCC2(CCCO2)CC1	0.948
CC1(C)CC(CN2CCC3(CCC(=O)N(C4CCC4)C3)CC2)CCO1 (stereo not given)	-1.15
CC(C)c1cc(NC(=O)Cn2cnc3ccccc3c2=O)[nH]n1	6.52
CS(=O)(=O)c1ccccc1N[C@@H]1c2ccccc2C[C@@H]1O	-13.1
CC(=O)N1CCCC1CCc1ccc(Cl)nn1 (stereo not given)	12.8
Cc1ccc(-c2nnn(CCN3C(=O)CCC3=O)n2)cc1	-8.21
COc1ccsc1C(=O)NC1CCN(c2cccc(F)c2)CC1	-1.16
COc1cc(Br)c(CNc2ccn(CCC(N)=O)n2)cc1OC	3.74
COc1cccc(-c2ncc(CN3CC[C@H](CO)[C@@H](O)C3)s2)c1	-0.478
CCC1COCCN1C(=O)NCc1nccn1Cc1ccccc1 (stereo not given)	-0.566
FC(F)(F)Oc1cccc(CNCc2ccc(-n3cncn3)nc2)c1	12.8
COc1ccccc1CC(C)CC(=O)N(C)Cc1cc(C)on1 (stereo not given)	3.99
O=C(NC1CCCC1)N1C[C@H]2CN(c3ccccn3)C[C@@]2(C(=O)O)C1	3.09
COC[C@]1(O)CCN(c2cc(N3CCOCC3)ncn2)CC1(C)C	-1.8
CC(C)c1cc(C2CCN(C(=O)Cn3cnc4ccccc43)CC2)[nH]n1	10.5
CC1CN(CC(=O)NCc2ccc(F)cc2)CCN1c1nccs1 (stereo not given)	10.2
